JMJD2A Tudor = inhibitors of human JMJD2A Tudor domain | 390,000 compounds, 4.4% hits | AID 504339 | Potency, µM (series often up to 114 µM), usual class: inhibitors | O75164 | AlphaScreen JMJD2A-Tudor / H3K4me3 peptide binding; also: nearly all actives have a fitted effect of over 50% in size
G9a block = inhibitors of human histone lysine methyltransferase G9a; G9a H3K9 monomethylation, AlphaScreen, 2 h; Potency, µM (titrated, usually from 102 µM), most hits filed as inhibitors; 350,000 compounds, 8.8% hits; AID 504332; also: nearly all actives have a fitted effect of over 75% in size
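Enzyme 20 nM + cpd, 15 min RT; add b-H3K9 pep 500 nM / SAM 20 uM; 2 h RT; anti-H3K9me1 Ab 0.5 ug/mL + SA donor / anti-rabbit acceptor beads 20 ug/mL each, 10 min; AlphaScreen read.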
HP1b binding inh = blocks HP1-beta chromodomain binding to methylated histone tails; P83916; Potency, µM (doses to about 114 µM), hits mostly inhibitors; AlphaScreen HP1-beta / biotin-H3K9me3 peptide binding; AID 540317; 390,000 compounds, 0.56% hits; also: nearly all actives have a fitted effect of over 70% in size
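HP1-beta protein (50 nM final) preincubated 30 min at room temperature with biotinylated H3(1-18)K9me3 peptide (50 nM) in PBS pH 7.4, 0.01% Tween-20, then compound added for 30 min. AlphaScreen streptavidin donor/nickel chelate acceptor beads (10 ug/mL final), 30 min dark, luminescence read.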
BAZ2B inh = BAZ2B (human) inhibition. Potency, µM (top dose mostly 114 µM), most hits filed as inhibitors. AlphaScreen BAZ2B-H3K14Ac peptide displacement. 360,000 compounds, 4.4% hits; also: nearly all actives have a fitted effect of over 60% in size
Target sequence (Q9UIF8 whole entry, looked up): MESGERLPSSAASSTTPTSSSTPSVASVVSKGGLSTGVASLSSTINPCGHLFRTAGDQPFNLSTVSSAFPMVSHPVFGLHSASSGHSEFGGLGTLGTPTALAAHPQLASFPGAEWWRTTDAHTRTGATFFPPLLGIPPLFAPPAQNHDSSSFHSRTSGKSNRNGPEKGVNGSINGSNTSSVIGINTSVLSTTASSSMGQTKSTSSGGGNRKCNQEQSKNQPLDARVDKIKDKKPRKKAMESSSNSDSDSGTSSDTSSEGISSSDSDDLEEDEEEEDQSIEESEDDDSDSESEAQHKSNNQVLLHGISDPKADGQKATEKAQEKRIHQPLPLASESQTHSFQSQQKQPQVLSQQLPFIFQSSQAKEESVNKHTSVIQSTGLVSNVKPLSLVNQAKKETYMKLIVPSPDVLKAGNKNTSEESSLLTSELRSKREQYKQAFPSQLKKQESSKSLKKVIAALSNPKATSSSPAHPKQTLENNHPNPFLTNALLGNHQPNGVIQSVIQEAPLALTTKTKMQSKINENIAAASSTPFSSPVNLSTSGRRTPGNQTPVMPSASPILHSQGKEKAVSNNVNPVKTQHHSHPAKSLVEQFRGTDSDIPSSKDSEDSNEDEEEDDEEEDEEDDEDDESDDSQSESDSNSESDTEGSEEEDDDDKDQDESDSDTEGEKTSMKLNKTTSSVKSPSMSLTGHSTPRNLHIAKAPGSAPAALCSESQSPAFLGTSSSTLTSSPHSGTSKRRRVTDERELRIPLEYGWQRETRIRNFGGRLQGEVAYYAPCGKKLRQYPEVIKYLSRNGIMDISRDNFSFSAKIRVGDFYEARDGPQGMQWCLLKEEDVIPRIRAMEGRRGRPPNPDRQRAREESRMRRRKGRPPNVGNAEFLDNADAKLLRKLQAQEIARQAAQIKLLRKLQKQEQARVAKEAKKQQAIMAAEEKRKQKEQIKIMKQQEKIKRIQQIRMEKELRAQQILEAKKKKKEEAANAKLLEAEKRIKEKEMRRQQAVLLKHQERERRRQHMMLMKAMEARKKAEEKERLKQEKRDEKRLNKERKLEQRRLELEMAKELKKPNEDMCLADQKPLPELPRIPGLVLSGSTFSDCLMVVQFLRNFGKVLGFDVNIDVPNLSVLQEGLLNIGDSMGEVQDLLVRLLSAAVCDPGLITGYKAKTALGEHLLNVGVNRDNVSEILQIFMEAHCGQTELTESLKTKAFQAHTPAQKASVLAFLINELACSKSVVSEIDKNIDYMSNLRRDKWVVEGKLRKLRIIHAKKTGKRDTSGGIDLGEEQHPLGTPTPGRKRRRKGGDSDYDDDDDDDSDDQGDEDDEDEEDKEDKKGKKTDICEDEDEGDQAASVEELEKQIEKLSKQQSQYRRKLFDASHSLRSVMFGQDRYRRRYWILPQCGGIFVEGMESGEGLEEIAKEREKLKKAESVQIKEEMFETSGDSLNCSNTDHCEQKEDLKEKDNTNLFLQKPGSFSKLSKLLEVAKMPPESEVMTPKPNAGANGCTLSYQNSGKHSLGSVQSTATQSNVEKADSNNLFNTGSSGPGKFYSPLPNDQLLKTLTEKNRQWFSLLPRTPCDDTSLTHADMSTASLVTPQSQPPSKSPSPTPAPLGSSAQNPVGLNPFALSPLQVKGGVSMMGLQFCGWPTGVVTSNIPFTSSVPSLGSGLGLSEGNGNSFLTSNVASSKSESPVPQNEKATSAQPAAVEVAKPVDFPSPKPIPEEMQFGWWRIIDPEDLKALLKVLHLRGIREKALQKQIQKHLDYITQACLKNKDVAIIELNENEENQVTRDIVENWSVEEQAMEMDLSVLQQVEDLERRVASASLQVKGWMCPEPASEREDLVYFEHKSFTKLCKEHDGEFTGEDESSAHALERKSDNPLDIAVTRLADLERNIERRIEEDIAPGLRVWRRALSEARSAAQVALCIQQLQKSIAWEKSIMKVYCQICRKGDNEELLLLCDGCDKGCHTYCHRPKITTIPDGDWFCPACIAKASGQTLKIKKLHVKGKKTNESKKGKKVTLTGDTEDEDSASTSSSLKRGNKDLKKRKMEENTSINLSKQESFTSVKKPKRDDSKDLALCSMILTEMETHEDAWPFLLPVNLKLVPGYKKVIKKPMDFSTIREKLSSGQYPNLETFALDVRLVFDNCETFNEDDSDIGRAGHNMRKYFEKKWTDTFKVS
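AlphaScreen displacement: compounds (up to 110uM) incubated 30 min at room temperature with a preformed 50 nM BAZ2B/50 nM biotinylated H3K14Ac peptide complex in PBS pH 7.4 with Tween-20. Donor and acceptor beads at 10 ug/mL final added, 20 min light-protected before reading.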
Six1-Eya2 blk = Six1/Eya2 interaction inhibition | Q15475+O00167 | AlphaScreen GST-Six1/His-Eya2 binding, biochemical; active compounds read low | activity change, % (test concentration not listed) | 360,000 compounds, 0.56% hits | AID 651725; in the data active = activity change below about -65%; inconclusive = mostly about -30% to -63%
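Six1/Eya2 binding was read as AlphaScreen signal after compounds were pinned into GST-Six1 plus His-tagged Eya2 (5X stock 250/500 nM) in pH 8.0 Tris/NaCl/TCEP buffer, beads added, then incubated 1 h, 37 C, dark.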
CtBP-E1A inh = inhibitors of CtBP/E1A interaction; AlphaScreen GST-E1A/His-CtBP binding, 1536-well; active compounds read low; activity change, % (no concentration beside the values); 340,000 compounds, 0.49% hits; in the data active = activity change below about -65%; inconclusive = mostly about -30% to -63%
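Steps: dispense buffer (Tris pH 8.0, NaCl 300 mM, TCEP 1 mM, BSA, Tween 20); add 5X protein mix (GST-E1A, His-CtBP, 125 nM each); pin 23 nL compound; 2 h at 37 °C, dark; add 5X beads (50 ug/mL); 1 h; read.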
Numbers stand for hits; 0 = inactive; ? = inconclusive; - = no result shown; ! = not confirmed by another sample; [ ] = dose if it differs, or a comment. A selection: hits, their analogues and other compounds. The true share with any hit is near 10%. Unless noted, calls follow the shape of the dose curve; as a rule, active = well fitted inhibition curve with a large enough effect; inconclusive = small, poorly fitted or top-dose-only effect; inactive = no such curve, though single readings can be large or run the other way.

SMILES | JMJD2A Tudor | G9a block | HP1b binding inh | BAZ2B inh | Six1-Eya2 blk | CtBP-E1A inh
ClCc1nc2ccccc2c2ccccc12 | 0 | 70.8µM | 0 | 0 | 0 | 0
COc1ccccc1-n1c(-c2ccccc2)c[nH]c1=S | ? | 0.89µM | 0 | ? | 0 | 0
COc1cc(C=C2NC(=O)NC2=O)ccc1O | - | - | - | - | 0 | 0
Nc1nc(CN2CCC(Cc3ccccc3)CC2)nc(Nc2ccccc2)n1 | ? | 0[12.7 µM] | 0 | 0 | 0 | 0
CCc1ccc([C@@H]2CC(=O)[C@@H]3CN(S(=O)(=O)c4ccccc4)[C@H](c4ccc(OC)cc4)C[C@@H]3N2S(=O)(=O)c2ccc(C)cc2)cc1 | - | - | - | - | 0 | 0
NNC(=O)C(C(=O)OCc1ccccc1)c1ccccc1 (centres undefined) | 0 | - | - | - | - | -
Cc1cccc(C)c1-n1ncc(C(=O)N2CCN(c3ncccn3)CC2)c1C1CCN(C(=O)OC(C)(C)C)CC1 | 0 | 0 | 0 | 0 | - | -
Oc1[nH]c(=S)sc1/C=C1\C(c2ccccc2)=Nc2ccccc21 | 16µM | 2.5µM | 0 | ? | 0 | 0
O=c1/c(=C/c2ccc(O)c([N+](=O)[O-])c2)sc2nc3ccccc3n12 | 45µM | ? | ? | ? | 0 | 0
CCOC(=O)C1CCCN(Cc2cccc(Cl)c2)C1 (centres undefined) | 2.8µM | 8.9µM | ? | ? | 0 | 0
CC1=NN2C(=N)/C(=C\c3cc(C)n(-c4ccccc4)c3C)C(=O)N=C2S1 | 0 | ? | 0 | 0 | 0 | 0
CC(C)(C)NC(=O)C(c1ccncc1)N(Cc1ccco1)C(=O)c1ccc(-c2ccccc2)[nH]1 (centres undefined) | 50µM | 22µM | ? | ? | 0 | 0
CCOC(=O)c1ccc(-n2c(CN3CCOCC3)nc3ccc([N+](=O)[O-])cc3c2=O)cc1 | 0 | 45µM | 0 | 0 | 0 | 0
O=C(CNC(=O)c1ccc(Br)o1)Nc1ccc(F)c(S(=O)(=O)N2CCOCC2)c1 | 0 | 44.7µM | 0 | 0 | 0 | 0
COc1cccc(C2C(C(N)=O)=C(C)Nc3ncnn32)c1 (centres undefined) | 0 | 0 | 0 | 0 | - | -
CCOC(=O)c1cnc2ccc(C)cc2c1Nc1ccc(OCc2ccccc2Cl)cc1 | 0 | 0 | 0 | 0 | - | -
COc1cc(O)c(C(CCN2CCOCC2)c2ccc3c(c2)OCO3)c(OC)c1 (centres undefined) | ? | 0[12.7 µM] | 0 | 0 | 0 | 0
Cc1ccnc(NC(=S)NC(=O)/C=C/c2ccccc2)c1 | 0 | - | 0 | 0 | 0 | 0
CCOC(=O)COn1c(=O)c(-c2ccco2)[n+]([O-])c2ccccc21 | 0 | 10µM | 0 | ? | 0 | 0
Cc1c(/C=N/Nc2nc3ccccc3[nH]2)c2ccccc2n1C | 32µM | - | 50µM | 18µM | ? | ?
COc1ccccc1CNc1nc(-c2cc(C)n(C)c2C)cs1 | 40µM | 10µM | 0 | 40µM | 0 | 0
CCCCNCCOCCOc1ccc(C)cc1Br | 3.5µM | 10µM | 0 | ? | 0 | 0
CC1=NN(C(=O)c2ccncc2)C(=O)C1N=Nc1ccc2ccccc2c1 (centres undefined) | ? | - | 25.1µM | - | 0 | 0
Cc1cc(-c2csc(N)n2)c(C)n1C | ? | 10µM | 0 | 50µM | ? | 0
CSc1ccc(CNc2ccc(C)c(C)c2)cc1 | 39.8µM | 89.1µM | ? | 50.1µM | ? | ?
SMILES | JMJD2A Tudor | G9a block | HP1b binding inh | BAZ2B inh | Six1-Eya2 blk | CtBP-E1A inh
O=C(O)CC1Sc2nc3ccccc3n2C1=O (centres undefined) | 0 | 44.7µM | 0 | 0 | 0 | 0
CC(C)OC(=O)C(=O)NNc1ccccc1 | 0 | ? | 0 | 0 | 0 | 0
CCNC(=O)COC(=O)C1CCN(S(=O)(=O)c2ccc3c(c2)OCCO3)CC1 | 0 | 0 | 0 | 0 | 0 | 0
CC1CCN(CC[C@H]2CCCN2S(=O)(=O)c2cccc(O)c2)CC1 | 0 | 25µM! | 0 | 0 | 0 | 0
COC(=O)CC1C(=O)NCCN1C(=O)CSc1nnc(Nc2ccc(C)cc2)s1 (centres undefined) | 0 | 40µM | 0 | 0 | 0 | 0
N#Cc1cc[n+](CC(=O)c2ccc(NC(=O)c3ccccc3)cc2)cc1 | 0 | 71µM | 0 | 0 | 0 | -
COC(=O)c1ccc(C(=O)OC)nc1 | 0 | 0 | 0 | 0 | 0 | 0
Cc1cccc2sc(N(CCN3CCOCC3)C(=O)CCS(=O)(=O)c3ccccc3)nc12 | 0 | 50µM | 0 | 0 | 0 | 0
CCn1c(=S)[nH]c2cc(C(=O)OC)ccc2c1=O | 0 | ? | 0 | 0 | 0 | 0
Nc1nc2n(n1)C(=O)CC(c1ccccc1[N+](=O)[O-])N2 (centres undefined) | 0 | 0 | 0 | 0 | 0 | -
Cc1cc(C(=O)COc2cccnc2[N+](=O)[O-])c(C)n1-c1ccccc1 | 0 | ? | 0 | ? | 0 | 0
O=C(Nc1cc(Cl)cc(Cl)c1)c1cc(S(=O)(=O)NC2CCCC2)ccc1F | 0 | 0 | 0 | 0 | - | -
O=C(Nc1ccccc1)Nc1nnc(SCc2ccc(Cl)cc2)s1 | 0 | 0 | 0 | 0 | 0 | 0
CCc1cccc(NC(=O)c2ccc(CNc3c(N4CCCC4)c(=O)c3=O)cc2)c1 | 0 | 0 | 0 | 0 | 0 | 0
COc1cc(C)ccc1NC(=O)Cc1csc(NC(=O)Nc2ccccc2OC)n1 | 0 | 13µM | 0 | ? | 0 | 0
NNC(=O)c1cc(Br)cs1 | 0 | 0 | 0 | 0 | 0 | 0
CCn1ncc(Br)c1C(=O)Nc1c(C)nn(Cc2c(F)c(F)c(F)c(F)c2F)c1C | 0 | 0 | 0 | 0 | 0 | 0
Cn1cnc(C(=O)N2CCc3ccccc3C2)c1C(=O)N1CCc2ccccc2C1 | 15.8µM | - | ? | - | 0 | 0
CCOc1ccc(/C(O)=C2/C(=O)C(=O)N(c3ccccn3)C2c2ccc(Cl)cc2)c(C)c1 (centres undefined) | ? | ? | 0 | ? | 0 | 0
Cc1ccc(-n2c(N)c(Br)c(=O)[nH]c2=O)cc1C | 0 | 0 | 0 | 0 | 0 | 0
CCCSc1oc(-c2cccs2)nc1S(=O)(=O)c1ccc(Cl)cc1 | 0 | 0 | 0 | 0 | - | -
Cc1ccc(S(=O)(=O)c2c(N)n(CCCO)c3nc4ccccc4nc23)cc1 | 0 | 0 | 0 | 56µM | ? | ?
COc1ccc(CN2CCN(c3ccc(F)cc3)CC2)c(OC)c1OC | 0 | 0 | 0 | 0 | 0 | 0
O=C(c1cnn2c(C(F)F)cc(-c3ccccc3)nc12)N1CCN(Cc2ccc3c(c2)OCO3)CC1 | ? | 0 | 0 | 0 | 0 | 0
O=S(=O)(NCc1ccccn1)c1ccccn1 | ? | - | 0 | ? | 0 | 0
Cc1cc(C)nc(SCC(=O)Nc2ccc(N3CCOCC3)cc2)n1 | 0 | 11µM | 0 | 0 | 0 | 0
Nc1[nH]c(C(=O)c2ccccc2)c(-c2ccncc2)c1C(=O)NC1CC1 | - | - | - | - | 0 | 0
O=C(Nc1cc(S(=O)(=O)N2CCOCC2)ccc1N1CCCC1)C1CC1 | 0 | 40µM | 0 | 0 | 0 | 0
CCOc1ccc(OCC(=O)OC(C)C(=O)NC2CCCC2)cc1 (centres undefined) | 0 | - | 0 | - | 0 | 0

Compound activity from PubChem.
